High-throughput results as filed in PubChem.
D1 antag: blocks dopamine activation of the human D1 receptor; 360,000 tested, 3.2% active; activity change, negative = inhibition, % at 10 µM; AID 504652; HEK293 TREx D1 cells, calcium flux, dopamine EC80; hits give low values; in the data active = activity change below about -30%; also: % is scaled to controls: 0 for no effect and ±100 for the full control effect
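Antagonism measured as reduced calcium response to an EC80 dopamine addition following 180 s compound pre-read; cells were inducible HEK293 Trex D1 plated overnight at 30 C, read kinetically at 1 cycle/sec.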
D1 potentiator: potentiators of human D1 dopamine receptor | P21728 | potentiation, % at 10 µM | HEK293 TREx D1 cells, calcium flux, dopamine EC20 potentiation | 360,000 tested, 0.036% active; in the data active = potentiation above about 30%; also: 0% is about no effect
TRHR ag: agonists of human TRH receptor | AID 493084 | activation, % at 2 µM | TRHR cells, calcium flux fluo-8, FDSS agonist mode | 360,000 tested, 0.18% active; also: 0% is about no effect
Target sequence (P34981 whole entry, looked up): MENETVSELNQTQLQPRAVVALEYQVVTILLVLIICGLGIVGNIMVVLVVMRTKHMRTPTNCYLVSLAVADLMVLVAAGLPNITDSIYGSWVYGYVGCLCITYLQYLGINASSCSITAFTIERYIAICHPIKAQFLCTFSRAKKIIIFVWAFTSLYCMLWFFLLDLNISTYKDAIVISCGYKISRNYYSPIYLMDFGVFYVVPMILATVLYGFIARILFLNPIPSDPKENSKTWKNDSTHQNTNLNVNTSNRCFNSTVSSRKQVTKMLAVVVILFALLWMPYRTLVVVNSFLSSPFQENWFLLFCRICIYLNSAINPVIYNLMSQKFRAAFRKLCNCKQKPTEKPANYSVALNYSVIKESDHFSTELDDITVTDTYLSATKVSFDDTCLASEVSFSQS
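TRHR-expressing cells, plated overnight in medium with 10% serum, were loaded with fluo-8 calcium dye at room temperature. After a 10 s baseline, library compound was pin-added and calcium release was recorded kinetically (ex 480/em 530) as agonist response.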
USP1 inh: blocks the human USP1/UAF1 deubiquitinase complex | O94782 | recombinant USP1/UAF1, Ub-Rhodamine cleavage fluorescence | Potency, µM (titrated, usually from 57.1 µM), for the others: top-dose activity change, negative = inhibition, usual class: inhibitors | 390,000 tested, 0.23% active | AID 743255; active = well fitted inhibition curve with a large enough effect; inconclusive = small, poorly fitted or top-dose-only effect; inactive = no such curve, though single readings can be large or run the other way; also: potency is read from the fitted curve at half-maximal effect; % is scaled to controls: 0 for no effect and ±100 for the full control effect; nearly all actives have a fitted effect of over 60% in size
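1 nM enzyme complex + cpd, 15 min RT; start with Ub-Rho 150nM final; kinetic fluorescence ex 480/em 540, 6 reads q60 s. Buffer 50mM HEPES pH 7.8, 0.5mM EDTA, 0.1 mg/ml BSA, 1mM TCEP, 0.01% Tween-20.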
D1 agonist: human D1 receptor agonism | activation, % at 2 µM | AID 504660 | HEK293 T-REx D1 cells, calcium flux, agonist mode | 360,000 tested, 1% active; also: 0% is about no effect
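Tetracycline-induced HEK293 TREx D1 cells, force-coupled to calcium signalling, were dye-loaded with a no-wash calcium kit. Compound was pin-added after a 10 s baseline. Fluorescence was read kinetically at 1 cycle/s for 180 s, with calcium rises flagged as agonism.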
TRHR PAM: allosterically enhances the human TRH receptor. P34981. TRHR cells, fluo-8 calcium fluorescence, EC20 TRH enhancement. enhancement, % at 2 µM. 360,000 tested, 0.66% active. AID 493056; in the data active = enhancement above about 30%; also: 0% is about no effect
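TRHR-expressing cells loaded with fluo-8 calcium dye were read kinetically (ex 480/em 530) during compound addition, then stimulated with an EC20 of TRH (10 nM final). Enhancement of the Gq-mediated intracellular calcium response was scored.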
Numbers without * were called inactive; ? = inconclusive; · = no result given; ! = repeats disagree. This is a sample that favours compounds with a hit; in the whole collection about 4.4% have one here. Rule as the data show it, unless noted: active = activation above about 30%; inactive = the rest.

SMILES | D1 antag | D1 potentiator | TRHR ag | USP1 inh | D1 agonist | TRHR PAM
CCOC(=O)c1c(NC(=O)/C=C/c2ccc(OCC)cc2)sc(C)c1C | -79.8* | -3.0 | 0.7 | -19.4% | 3.2 | -0.3
O=C(/C=C/c1ccccc1)Nc1cccnc1Oc1ccccc1F | -39.3* | 0.3 | 0.1 | -21.6% | 9.1 | 4.3
Cc1ccc(S(=O)(=O)c2cc3cc(C(=O)Nc4ccc(C)cc4C)ccc3oc2=O)cc1 | 4.4 | -1.6 | -0.1 | 10.4% | 1.6 | 30.7*
O=C(CCNS(=O)(=O)c1ccc(Br)cc1)NC1CCC(O)CC1 (configuration not stated) | -31.4* | -4.5 | 0.8 | -20.4% | 1.8 | 3.9
Cc1ccccc1C(=O)N1CC(=O)Nc2ccc(Cl)cc2C1c1ccccc1 (configuration not stated) | 5.8 | 1.8 | 0.4 | -22.6% | 0.7 | 2.2
CC(C)Oc1ccc(CNC(=O)Cn2c(=O)c3cccn3c3cccnc32)cc1 | -81.4* | -16.3 | 0.0 | -18.2% | 0.7 | -20.4
Cc1c(Br)cc(F)c([S+](=O)([O-])N2CCN([S+](=O)([O-])c3ccc4c(c3)OCCO4)CC2)c1F | -28.8 | 3.0 | 1.2 | · | 1.3 | -2.0
CC1CCN(S(=O)(=O)c2ccc(NC(=O)c3cccs3)cc2)CC1 | -4.4 | -4.3 | 0.2 | -19.0% | 5.0 | 6.3
COc1ccc(NC(=O)C2CCC(CNS(=O)(=O)c3ccc(Br)s3)CC2)cc1OC (configuration not stated) | -2.7 | -2.8 | -0.1 | -21.8% | -1.3 | 1.4
COc1cc(OC)c(N(C)C(=O)CCNC(=O)Cn2cnc3ccccc3c2=O)cc1Cl | 4.1 | -5.0 | -0.6 | -6.7% | -0.2 | 30.1*!
O=C(OCc1ccccc1Cl)c1ccc(-n2cnnc2)cc1 | -35.7* | -10.2 | -0.6 | -14.7% | 19.6 | 3.3
Cc1ccc2c(c1)[C@@H]1CN(C)CC[C@@H]1N2S(=O)(=O)c1ccc([N+](=O)[O-])cc1 | -1.1 | -1.4 | 0.0 | -19.0% | 59.5* | 3.2
CCN(C(=O)Cn1ncc2c(=O)oc3ccccc3c21)c1ccccc1F | -14.3 | 6.5 | -1.0 | -1.0% | -1.8 | -0.4
COc1ccccc1CNC(=O)CCn1c(=O)c2cccn2c2cccnc21 | -22.7 | -0.9 | -0.3 | 2.2% | -1.3 | -6.4
O=[N+]([O-])c1ccc(S(=O)(=O)Nc2nnc(C(F)(F)F)s2)cc1 | -51.9* | -6.8 | 0.5 | -18.8% | 2.0 | 10.5
O=C(Nc1ccc(Nc2ccccc2)cc1)c1ccc(Cl)cc1Cl | · | · | · | -9.5% | · | ·
Oc1c(C(c2ccc(F)cc2)N2CCCC2)sc2nc(-c3ccco3)nn12 (configuration not stated) | · | -2.5 | 0.2 | -9.2% | 0.0 | -2.3
CC(C)Oc1ccc(S(=O)(=O)N2CCOCC2)cc1NC(=O)C1COc2ccccc2O1 (configuration not stated) | -44.2* | -2.2 | 0.4 | -23.0% | 3.1 | -3.8
COc1ccc(C)cc1NC(=O)CCN1CCN(c2ccccc2F)CC1 | -45.1* | -7.7 | -0.5 | -17.9% | 3.4 | 3.5
Cc1ccc(Cn2ccnc2SCC(=O)Nc2nc3ccccc3s2)cc1 | 0.2 | -0.6 | 0.0 | -19.2% | 0.7 | 5.5
CCN(CC)C(=O)c1sc(NC(=O)c2nc3ncccn3n2)c(C(=O)OC)c1C | -16.6 | -3.3 | -1.2 | -14.9% | -0.1 | 32.0*
CCCCn1c(N)c(N(Cc2ccccc2OC)C(=O)c2c(CC)noc2C)c(=O)[nH]c1=O | -44.2* | 4.6 | -0.2 | -3.2% | 1.0 | -0.9
COc1ccc(NCc2cc3cc4c(cc3n(CC(=O)Nc3ccc(F)cc3F)c2=O)OCO4)cc1 | -3.3 | -2.1 | 9.6 | ? | 66.0* | 35.2*
Cc1ccc(C)c(N2CCN(C(=O)c3cc4sccc4n3C)CC2)c1 | -1.3 | 6.8 | -0.1 | -16.0% | 2.6 | -0.6
CN(C)S(=O)(=O)c1cccc(NC(=O)CSc2nnnn2-c2ccccc2)c1 | -41.3* | -6.0 | -0.6 | -24.2% | 15.2 | -5.7
Cc1cc(C)nc(SCC(=O)N/N=C/c2cccnc2)n1 | 10.4 | 6.3 | 0.8 | -17.4% | 1.3 | 6.7
CN1/C(=C\C=N\O)C(C)(C)c2ccccc21 | 4.9 | 1.6 | -0.5 | -14.9% | -0.6 | -3.1
